According to PubChem BioAssay (EPA / NIEHS):
Activity calls are given as the source filed them. Rule for the calls: active = hit-call score of the fitted dose curve at least 0.9, where 1 is the maximum; inactive = score below 0.9.

Key:
Conditions in all cases: mRNA level, 48 h; actives raise or lower the signal
[1] = read-out: matrix metalloproteinase-10 (MMP10), MMP10 (gene 4319); test: LTEA_HepaRG_MMP10: Life Technologies and Expression Analysis (LTEA) Assay for matrix metalloproteinase-10 (MMP10) using HepaRG (AID 2283517)
In short: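 Transcript levels come from Fluidigm qRT-PCR normalized to three housekeeping genes, with curves fitted bidirectionally against 0.5% DMSO. Human HepaRG cells were dosed for 48 hours at concentrations up to 100 uM.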

MYC, MYC (gene 4609) = test: LTEA_HepaRG_MYC: Life Technologies and Expression Analysis (LTEA) Assay for MYC using HepaRG (AID 2283518)
In short: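 HepaRG, ~100,000 cells/well, collagen I; 48 h plating; serum-free induction medium; 48 h dosing, duplicate, 100 uM top, half-log, 0.5% DMSO; total RNA → qRT-PCR MYC; gain/loss fit vs DMSO.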

[2] = read-out: matrix metalloproteinase-3 (MMP3), MMP3 (gene 4314); test: LTEA_HepaRG_MMP3: Life Technologies and Expression Analysis (LTEA) Assay for matrix metalloproteinase-3 (MMP3) using HepaRG (AID 2283519)
In short: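 qRT-PCR read-out of MMP3 mRNA (normalised to three housekeeping genes) in HepaRG liver cells after 48 h chemical exposure; 8-point half-log series, top 100 uM, 0.5% DMSO vehicle. Bidirectional curve fitting against DMSO baseline.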

[3] = read-out: Paternally Expressed 10 (PEG10), PEG10 (gene 23089); test: LTEA_HepaRG_PEG10: Life Technologies and Expression Analysis (LTEA) Assay for Paternally Expressed 10 (PEG10) using HepaRG (AID 2283520);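 for AC50: PEG10 transcript by qRT-PCR normalised to ACTB GAPDH and POLR2A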
In short: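 After 48 h exposure of differentiated HepaRG cells (0.5% DMSO vehicle, eight concentrations up to 100 uM, duplicates), PEG10 mRNA was measured by TaqMan qRT-PCR. Values were normalised to endogenous control genes and analysed bidirectionally against vehicle.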

[4] = read-out: Nuclear factor NF-kappa-B p105 subunit (Homo sapiens) (UniProt P19838); test: LTEA_HepaRG_NFKB1: Life Technologies and Expression Analysis (LTEA) Assay for Nuclear Factor Kappa B Subunit 1 (NFKB1) using HepaRG (AID 2283521);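 note: TaqMan qRT-PCR transcript normalised to ACTB GAPDH and POLR2A housekeeping genes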
In short: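 Differentiated human HepaRG cells were exposed for 48 h in serum-free induction medium to eight concentrations (top 100 uM, half-log steps, 0.5% DMSO), in duplicate. NFKB1 mRNA was measured by TaqMan qRT-PCR, normalized to ACTB/GAPDH/POLR2A, and fitted bidirectionally against DMSO.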

[5] = read-out: Protein phosphatase 2A (PPP2R4), PTPA (gene 5524); test: LTEA_HepaRG_PPP2R4: Life Technologies and Expression Analysis (LTEA) Assay for Protein phosphatase 2A (PPP2R4) using HepaRG (AID 2283522)
In short: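 Using HepaRG cultures maintained in 0.5% DMSO, chemicals are tested 48 h at up to 100 uM in duplicate. Induction or suppression of PPP2R4 mRNA, measured by qRT-PCR, is fitted bidirectionally against the vehicle baseline.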

[6] = read-out: solute carrier (SLC22A1), SLC22A1 (gene 6580); test: LTEA_HepaRG_SLC22A1: Life Technologies and Expression Analysis (LTEA) Assay for solute carrier (SLC22A1) using HepaRG (AID 2283524)
In short: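 qRT-PCR readout (TaqMan, Fluidigm arrays) of SLC22A1 transcript, normalized to three housekeeping genes; bidirectional curve fit relative to 0.5% DMSO vehicle. Differentiated human HepaRG cells, 48 h chemical exposure, top concentration 100 uM, half-log steps, eight points.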

[7] = read-out: Pyruvate Dehydrogenase Kinase 4 (PDK4), PDK4 (gene 5166); test: LTEA_HepaRG_PDK4: Life Technologies and Expression Analysis (LTEA) Assay for Pyruvate Dehydrogenase Kinase 4 (PDK4) using HepaRG (AID 2283525)
In short: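 HepaRG (human liver line), 48 h chemical exposure, 8-pt half-log CRC top 100 uM, 0.5% DMSO vehicle, duplicates. Readout: TaqMan qRT-PCR of PDK4 mRNA, housekeeping-normalized; gain/loss fit relative to DMSO baseline.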

[8] = read-out: Phosphatase and tensin (PTEN), PTEN (gene 5728); test: LTEA_HepaRG_PTEN: Life Technologies and Expression Analysis (LTEA) Assay for Phosphatase and tensin (PTEN) using HepaRG (AID 2283523)
In short: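 HepaRG, 48 h exposure, 8-pt half-log series from 100 uM top, 0.5% DMSO vehicle, duplicates. Readout: Fluidigm qRT-PCR of PTEN transcript; housekeeping normalization (ACTB, GAPDH, POLR2A). Gain or loss fitted relative to DMSO baseline.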

Nuclear factor NF-kappa-B p105 subunit (Homo sapiens), sequence (P19838 whole entry, looked up): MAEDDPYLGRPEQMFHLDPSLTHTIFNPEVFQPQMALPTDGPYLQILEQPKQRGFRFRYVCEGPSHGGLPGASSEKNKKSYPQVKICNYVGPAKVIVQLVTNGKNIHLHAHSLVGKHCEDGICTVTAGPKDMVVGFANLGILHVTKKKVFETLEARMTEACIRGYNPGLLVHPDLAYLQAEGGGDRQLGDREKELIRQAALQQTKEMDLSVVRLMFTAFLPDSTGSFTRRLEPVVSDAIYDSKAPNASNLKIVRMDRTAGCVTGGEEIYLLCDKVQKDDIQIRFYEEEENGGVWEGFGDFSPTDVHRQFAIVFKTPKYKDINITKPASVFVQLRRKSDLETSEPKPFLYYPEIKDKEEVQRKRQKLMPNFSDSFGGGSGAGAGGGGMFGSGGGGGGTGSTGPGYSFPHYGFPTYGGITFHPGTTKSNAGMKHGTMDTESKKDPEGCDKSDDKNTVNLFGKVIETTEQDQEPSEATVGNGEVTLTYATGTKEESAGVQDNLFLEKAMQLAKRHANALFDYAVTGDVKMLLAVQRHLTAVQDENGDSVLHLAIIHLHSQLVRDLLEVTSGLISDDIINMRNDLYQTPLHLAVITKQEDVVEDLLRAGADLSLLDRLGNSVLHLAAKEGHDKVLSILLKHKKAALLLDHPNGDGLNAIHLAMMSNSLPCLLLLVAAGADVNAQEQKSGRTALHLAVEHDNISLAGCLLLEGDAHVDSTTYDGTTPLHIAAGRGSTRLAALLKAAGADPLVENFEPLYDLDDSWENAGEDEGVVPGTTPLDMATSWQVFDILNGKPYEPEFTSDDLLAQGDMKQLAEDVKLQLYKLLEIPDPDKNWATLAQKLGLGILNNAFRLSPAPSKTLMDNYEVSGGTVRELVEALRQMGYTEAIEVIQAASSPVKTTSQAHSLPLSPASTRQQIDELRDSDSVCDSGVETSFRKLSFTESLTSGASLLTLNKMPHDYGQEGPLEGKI

SMILES	outcome [1]	outcome (MYC, MYC (gene 4609))	outcome [2]	outcome [3]	outcome [4]	outcome [5]	outcome [6]	outcome [7]	AC50 [3]	AC50 [7]	outcome [8]	AC50 [6]	AC50 [1]	AC50 (MYC, MYC (gene 4609))	AC50 [2]	AC50 [5]
CNC(=O)ON=C(SC)C(=O)N(C)C	inactive	inactive	inactive	inactive	inactive	inactive	inactive	inactive	–	–	–	–	–	–	–	–
CC1(C(=O)Nc2ccc(O)c(Cl)c2Cl)CCCCC1	inactive	inactive	inactive	inactive	inactive	inactive	inactive	inactive	–	–	–	–	–	–	–	–
O=C(O)c1cc(Oc2ccc(C(F)(F)F)cc2Cl)ccc1[N+](=O)[O-]	inactive	inactive	inactive	–	inactive	inactive	inactive	–	50 µM (active)	42.1 µM (active)	–	–	–	–	–	–
CN(C)NC(=O)CCC(=O)O	inactive	inactive	inactive	inactive	inactive	inactive	inactive	inactive	–	–	–	–	–	–	–	–
CC(=NC#N)N(C)Cc1ccc(Cl)nc1	inactive	inactive	inactive	inactive	inactive	inactive	inactive	inactive	–	–	–	–	–	–	–	–
CCOC(=O)CC(SP(=O)(OC)OC)C(=O)OCC (configuration not stated)	inactive	inactive	inactive	inactive	inactive	inactive	inactive	–	–	22 µM (active)	–	–	–	–	–	–
CON=C(C(=O)OC)c1ccccc1CON=C(C)c1cccc(C(F)(F)F)c1	inactive	inactive	inactive	inactive	inactive	inactive	–	inactive	–	–	inactive	50 µM (active)	–	–	–	–
COP(=O)(OC)OC(Br)C(Cl)(Cl)Br (configuration not stated)	inactive	inactive	inactive	inactive	–	inactive	inactive	inactive	–	–	inactive	–	–	–	–	–
Cc1ccn2nc(S(=O)(=O)Nc3c(F)cccc3F)nc2n1	inactive	inactive	inactive	inactive	–	inactive	inactive	inactive	–	–	inactive	–	–	–	–	–
CC(COc1ccc(Oc2ccccc2)cc1)Oc1ccccn1 (configuration not stated)	inactive	inactive	inactive	inactive	inactive	inactive	–	–	–	25.4 µM (active)	–	12.1 µM (active)	–	–	–	–
CCCCOC(=O)[C@@H](C)Oc1ccc(Oc2ccc(C#N)cc2F)cc1	inactive	inactive	inactive	inactive	inactive	inactive	inactive	–	–	49.8 µM (active)	–	–	–	–	–	–
C=C(C)[C@H]1Cc2c(ccc3c2O[C@@H]2COc4cc(OC)c(OC)cc4[C@@H]2C3=O)O1	–	–	–	–	inactive	–	–	–	0.173 µM (active)	13.2 µM (active)	–	1.95 µM (active)	17.7 µM (active)	6.64 µM (active)	14.3 µM (active)	50 µM (active)
CCOC(=O)COc1cc(-c2nn(C)c(OC(F)F)c2Cl)c(F)cc1Cl	inactive	inactive	inactive	inactive	inactive	inactive	inactive	inactive	–	–	–	–	–	–	–	–
COP(=O)(NC(C)=O)SC (configuration not stated)	inactive	inactive	inactive	inactive	–	inactive	inactive	inactive	–	–	–	–	–	–	–	–
CNC(=O)ON=C(C)SC	inactive	inactive	inactive	inactive	inactive	inactive	inactive	inactive	–	–	inactive	–	–	–	–	–
CSc1nnc(C(C)(C)C)c(=O)n1N	inactive	inactive	inactive	inactive	inactive	inactive	inactive	inactive	–	–	inactive	–	–	–	–	–
CCCSP(=O)(OCC)SCCC	inactive	inactive	inactive	inactive	–	inactive	–	inactive	–	–	inactive	10.2 µM (active)	–	–	–	–
CCOP(=O)(SC(C)CC)N1CCSC1=O (configuration not stated)	–	inactive	inactive	–	–	inactive	inactive	–	26.2 µM (active)	21.7 µM (active)	–	–	–	–	–	–
N#CSCSC#N	–	inactive	inactive	inactive	inactive	inactive	–	inactive	–	–	–	74.2 µM (active)	83 µM (active)	–	–	–
